# Where two headings read alike, the source gives them in different places.
# How the values were obtained:
# Design in all cases: species or system human, MV4-11 + K-562 + COLO205 + SK-N-BE2 + OVCAR-8
# [1] = test system: ADCK1; settings: read-out: apparent Kd; compound concentrations: 100 nM and 1000 nM (sheet 'Samples'), CATDS: 7.5755485484616303E-2; n = 1
# [2] = test system: CLK1; settings: read-out: apparent Kd; compound concentrations: 100 nM and 1000 nM (sheet 'Samples'), CATDS: 0.119172303588979; n = 1
# [3] = test system: CLK2; settings: read-out: apparent Kd; compound concentrations: 100 nM and 1000 nM (sheet 'Samples'), CATDS: 0.34791334092069898; n = 1
# [4] = test system: CLK4; settings: read-out: apparent Kd; compound concentrations: 100 nM and 1000 nM (sheet 'Samples'), CATDS: 0.107849742816713; n = 1
# [5] = test system: T1, DJA1; settings: read-out: apparent Kd; compound concentrations: 100 nM and 1000 nM (sheet 'Samples'), CATDS: 8.1274220944096601E-2; n = 1
# T1 construct: gene DNAJA1
# [6] = test system: MAPK14; settings: read-out: apparent Kd; compound concentrations: 100 nM and 1000 nM (sheet 'Samples'), CATDS: 9.4734585023085197E-2; n = 1
# [7] = test system: NQO2; settings: read-out: apparent Kd; compound concentrations: 100 nM and 1000 nM (sheet 'Samples'), CATDS: 8.1973384609640695E-2; n = 1
# [8] = test system: PIP4K2C; settings: read-out: apparent Kd; compound concentrations: 100 nM and 1000 nM (sheet 'Samples'), CATDS: 7.6274821078241906E-2; n = 1
# [9] = test system: STK16; settings: read-out: apparent Kd; compound concentrations: 100 nM and 1000 nM (sheet 'Samples'), CATDS: 8.9736368471695804E-2; n = 1
# [10] = test system: TESK2; settings: read-out: apparent Kd; compound concentrations: 100 nM and 1000 nM (sheet 'Samples'), CATDS: 7.0727879355670806E-2; n = 1
# [11] = test system: TGFBR2; settings: read-out: apparent Kd; compound concentrations: 100 nM and 1000 nM (sheet 'Samples'), CATDS: 7.2410579705908001E-2; n = 1
# [12] = test system: ADCK3; settings: read-out: apparent Kd; compound concentrations: 100 nM and 1000 nM (sheet 'Samples'), CATDS: 0.67916876553854699; n = 1
# [13] = test system: AKT1; settings: read-out: apparent Kd, compound concentrations: 100 nM and 1000 nM (sheet 'Samples'), n = 1
# [14] = test system: ADRBK1; settings: read-out: apparent Kd, n = 1
# [15] = test system: AKT2; settings: read-out: apparent Kd, n = 1
# [16] = test system: MAP2K5; settings: read-out: apparent Kd; compound concentrations:100 nM and 1000 nM (sheet 'Samples'); n = 1
# [17] = test system: RIOK2; settings: read-out: apparent Kd; compound concentrations:100 nM and 1000 nM (sheet 'Samples'); n = 1
# [18] = test system: RIPK3; settings: read-out: apparent Kd; compound concentrations:100 nM and 1000 nM (sheet 'Samples'); n = 1
# [19] = test system: CDK6; settings: read-out: apparent Kd; compound concentrations: 100 nM and 1000 nM (sheet 'Samples'), CATDS: 0.120580307710246; n = 1
# [20] = test system: MAP2K1; settings: read-out: apparent Kd; compound concentrations: 100 nM and 1000 nM (sheet 'Samples'), CATDS: 0.131345384217323; n = 1
# [21] = test system: MAP2K2; settings: read-out: apparent Kd; compound concentrations: 100 nM and 1000 nM (sheet 'Samples'), CATDS: 0.121431246351448; n = 1
# [22] = test system: NNT; settings: read-out: apparent Kd; compound concentrations: 100 nM and 1000 nM (sheet 'Samples'), CATDS: 0.14240170913061401; n = 1
# [23] = test system: NQO1; settings: read-out: apparent Kd; compound concentrations: 100 nM and 1000 nM (sheet 'Samples'), CATDS: 0.12637990091667001; n = 1
# [24] = compound concentrations:100 nM and 1000 nM (sheet 'Samples')
smiles,measurement,setting,value
CCOc1ccc2c(-c3ccnc(Nc4cc(OC)cc(C(F)(F)F)c4)n3)cnn2n1 [GW807982X_KCGS],potency estimated from few doses,[1],1.8 µM
same,potency estimated from few doses,[2],0.672 µM
same,potency estimated from few doses,[3],0.132 µM
same,potency estimated from few doses,[4],0.811 µM
same,potency estimated from few doses,[5],1.5 µM
same,potency estimated from few doses,[6],1.05 µM
same,potency estimated from few doses,[7],1.47 µM
same,potency estimated from few doses,[8],1.76 µM
same,potency estimated from few doses,[9],1.19 µM
same,potency estimated from few doses,[10],2.18 µM
same,potency estimated from few doses,[11],2.04 µM
FC(F)(F)c1ccc(-c2nn3ncccc3c2-c2ccnc(Nc3ccc(Cl)c(C(F)(F)F)c3)n2)cc1 [GW829350X],potency estimated from few doses,[12],0.727 µM
same,potency estimated from few doses,[13]; CATDS: 0.39563035574495098,2.35 µM
O=C(O)C(F)(F)F.O=C(O[C@H]1CN[C@H](C#Cc2cc3ncnc(Nc4ccc(Cc5ccccc5)cc4)c3s2)C1)N1CCOCC1 [GSK238583A],potency estimated from few doses,[14]; [24],1.67 µM
same,potency estimated from few doses,[15]; [24],1.77 µM
same,potency estimated from few doses,[16],0.646 µM
same,potency estimated from few doses,[17],2.42 µM
same,potency estimated from few doses,[18],2.26 µM
Cn1cc(C2=C(c3ccc4ccccc4c3)C(=O)NC2=O)c2ccccc21 [RO0317254-000],potency estimated from few doses,"[14]; compound concentrations: 100 nM and 1000 nM (sheet 'Samples'), CATDS: 0.11613570195442",2.34 µM
same,potency estimated from few doses,[13]; CATDS: 0.12373221048930499,2.05 µM
same,potency estimated from few doses,"[15]; compound concentrations: 100 nM and 1000 nM (sheet 'Samples'), CATDS: 0.121499008172246",2.13 µM
same,potency estimated from few doses,[19],2.16 µM
same,potency estimated from few doses,[20],1.82 µM
same,potency estimated from few doses,[21],2.13 µM
same,potency estimated from few doses,[22],1.57 µM
same,potency estimated from few doses,[23],1.96 µM
